Experiment [1] addresses Thyrotropin-releasing hormone receptor (Homo sapiens) (UniProt P34981). Kind of experiment: qHTS assay to identify small molecule agonists of the thyrotropin-releasing hormone receptor (TRHR) signaling pathway (AID 1346891; calls by dose curve;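 note: HEK293 cells expressing TRHR with calcium dye readout; series mostly up to about 58 µM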). The gist of the method:
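Compounds were tested as agonists at 15 concentrations, in triplicate, on TRHR-Hek293 cells; calcium-sensitive dye fluorescence was recorded for 3 min following addition.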
On the technique in general: In qHTS, concentration-response curves come from the screen itself.

The nature of experiment [2]: Human pregnane X receptor (PXR) small molecule agonists, qHTS cell viability counter screen (AID 1346977). Note: nearly all actives have a fitted effect of over 50% in size. Note: potency is the fitted concentration of half-maximal effect. The gist of the method:
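Viability counter screen: CellTiter-Fluor signal in PXR-Luc HepG2 cells, 24hr compound exposure, 37C, 5% CO2.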

Experiment [3] is described as follows: Caspase-3/7 induction in HepG2 cells by small molecules, qHTS assay (AID 1346978). Note: nearly all actives have a fitted effect of over 15% in size. Note: potency is the fitted concentration of half-maximal effect. The gist of the method:
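Caspase-3/7 induction was measured by Caspase-Glo 3/7 luminescence (30 min, room temperature) after a 17 hr compound exposure of wild-type HepG2 cells seeded at 2,000 per well and pre-incubated 5 hr.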

The nature of experiment [4]: Caspase-3/7 induction in CHO-K1 cells by small molecules, qHTS cell viability counter screen (AID 1346979). Note: nearly all actives have a fitted effect of over 35% in size. Note: potency is the fitted concentration of half-maximal effect. In outline: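 Viability readout by fluorescence (CellTiter-Fluor) on wild-type CHO-K1 cells exposed for 16hr at 37C and 5% CO2 to compounds delivered in DMSO; reagent incubated 1hr before reading.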
Experiment [5] in a line: Caspase-3/7 induction in HepG2 cells by small molecules, qHTS cell viability counter screen (AID 1346981). Note: nearly all actives have a fitted effect of over 30% in size. Note: potency is the fitted concentration of half-maximal effect. The gist of the method: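 Wild-type HepG2 cells, 2,000/well, settled 5 hr at 37 C, 5% CO2 before compound addition. Viability read by CellTiter-Fluor fluorescence, reagent added after 16 hr compound exposure, then 1 hr at 37C, in the same wells as the caspase read.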

The target in experiment [6] is Nuclear receptor subfamily 1 group I member 2 (Homo sapiens) (UniProt O75469). Kind of experiment: Human pregnane X receptor (PXR) small molecule agonists, qHTS assay (AID 1346982). Note: nearly all actives have a fitted effect of over 35% in size. Note: potency is the fitted concentration of half-maximal effect. In outline:
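PXR-Luc HepG2 reporter cells (CYP3A4-driven luciferase) in 5% charcoal-stripped FBS medium, plated 5 h before compound addition, then treated 24 h at 37C. Luciferase read by ONE-Glo luminescence after 30 min at room temperature.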

Experiment [7] addresses Cytochrome P450 2D6 (Homo sapiens) (UniProt P10635). Description: Cytochrome P450 Family 2 Subfamily D Member 6 (CYP2D6) small molecule antagonists: luciferase reporter qHTS assay (AID 1671196). Note: nearly all actives have a fitted effect of over 50% in size. Note: potency is the fitted concentration of half-maximal effect. In outline: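 Cell-free P450-Glo system: CYP2D6 with proluciferin substrate was pre-incubated with compound for 10 min, then reacted with NADPH regeneration for 1 h at room temperature. Luciferin product was detected after 20 min, and data were reported as relative luminescence units.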
(A reporter such as luciferase makes a cellular process visible.)

The target of experiment [8] is Cytochrome P450 2C19 (Homo sapiens) (UniProt P33261). Description: Cytochrome P450 Family 2 Subfamily C Member 19 (CYP2C19) small molecule antagonists: luciferase reporter qHTS assay (AID 1671197). Note: nearly all actives have a fitted effect of over 65% in size. Note: potency is the fitted concentration of half-maximal effect. In outline:
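First, compounds are pinned into enzyme-substrate mix and held 10 min at room temperature. Second, NADPH regeneration solution is added and plates incubate 1 h at 37C. Third, detection reagent is added and luminescence read after 20 min.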

Experiment [9] concerns the target Cytochrome P450 2C9 (Homo sapiens) (UniProt P11712). Kind of experiment: Cytochrome P450 Family 2 Subfamily C Member 9 (CYP2C9) small molecule antagonists: luciferase reporter qHTS assay (AID 1671198). Note: nearly all actives have a fitted effect of over 50% in size. Note: potency is the fitted concentration of half-maximal effect. In outline:
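Enzyme-substrate mix preincubated with compound 10 min at room temperature; reaction started with NADPH regeneration solution, 1 h 37C. Luminescent luciferin product read after 20 min detection reagent.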

Experiment [10] has as its target Cytochrome P450 1A2 (Homo sapiens) (UniProt P05177). Kind of experiment: Cytochrome P450 Family 1 Subfamily A Member 2 (CYP1A2) small molecule antagonists: luciferase reporter qHTS assay (AID 1671199). Note: nearly all actives have a fitted effect of over 50% in size. Note: potency is the fitted concentration of half-maximal effect. In outline:
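P450-Glo CYP1A2 enzyme–proluciferin substrate mix with compound 10 min at room temperature, then NADPH regeneration 1 h at room temperature. Luciferin detection reagent added, luminescence read after 20 min; furafylline positive control.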

For experiment [11], the target named is Cytochrome P450 3A4 (Homo sapiens) (UniProt P08684). Description: Cytochrome P450 Family 3 Subfamily A Member 4 (CYP3A4) small molecule antagonists: luciferase reporter qHTS assay (AID 1671201). Note: nearly all actives have a fitted effect of over 50% in size. Note: potency is the fitted concentration of half-maximal effect. The gist of the method:
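Relative luminescence units after 20 min with luciferin detection reagent served as read-out. Beforehand, CYP3A4 turned over a proluciferin substrate for 1 h at room temperature with NADPH regeneration, following 10 min compound preincubation.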

The target of experiment [12] is Voltage-gated inwardly rectifying potassium channel KCNH2 (Homo sapiens) (UniProt Q12809). Kind of experiment: Human Ether-a-go-go-Related Gene (hERG) channel small molecule antagonists: fluorescence cell-based qHTS assay (AID 1671200). In outline: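 Thallium served as the potassium surrogate; its influx into dye-loaded U2OS cells carrying the channel was measured by fluorescence over 2 min.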
Sequence of Voltage-gated inwardly rectifying potassium channel KCNH2 (Homo sapiens) (Q12809 whole entry, looked up): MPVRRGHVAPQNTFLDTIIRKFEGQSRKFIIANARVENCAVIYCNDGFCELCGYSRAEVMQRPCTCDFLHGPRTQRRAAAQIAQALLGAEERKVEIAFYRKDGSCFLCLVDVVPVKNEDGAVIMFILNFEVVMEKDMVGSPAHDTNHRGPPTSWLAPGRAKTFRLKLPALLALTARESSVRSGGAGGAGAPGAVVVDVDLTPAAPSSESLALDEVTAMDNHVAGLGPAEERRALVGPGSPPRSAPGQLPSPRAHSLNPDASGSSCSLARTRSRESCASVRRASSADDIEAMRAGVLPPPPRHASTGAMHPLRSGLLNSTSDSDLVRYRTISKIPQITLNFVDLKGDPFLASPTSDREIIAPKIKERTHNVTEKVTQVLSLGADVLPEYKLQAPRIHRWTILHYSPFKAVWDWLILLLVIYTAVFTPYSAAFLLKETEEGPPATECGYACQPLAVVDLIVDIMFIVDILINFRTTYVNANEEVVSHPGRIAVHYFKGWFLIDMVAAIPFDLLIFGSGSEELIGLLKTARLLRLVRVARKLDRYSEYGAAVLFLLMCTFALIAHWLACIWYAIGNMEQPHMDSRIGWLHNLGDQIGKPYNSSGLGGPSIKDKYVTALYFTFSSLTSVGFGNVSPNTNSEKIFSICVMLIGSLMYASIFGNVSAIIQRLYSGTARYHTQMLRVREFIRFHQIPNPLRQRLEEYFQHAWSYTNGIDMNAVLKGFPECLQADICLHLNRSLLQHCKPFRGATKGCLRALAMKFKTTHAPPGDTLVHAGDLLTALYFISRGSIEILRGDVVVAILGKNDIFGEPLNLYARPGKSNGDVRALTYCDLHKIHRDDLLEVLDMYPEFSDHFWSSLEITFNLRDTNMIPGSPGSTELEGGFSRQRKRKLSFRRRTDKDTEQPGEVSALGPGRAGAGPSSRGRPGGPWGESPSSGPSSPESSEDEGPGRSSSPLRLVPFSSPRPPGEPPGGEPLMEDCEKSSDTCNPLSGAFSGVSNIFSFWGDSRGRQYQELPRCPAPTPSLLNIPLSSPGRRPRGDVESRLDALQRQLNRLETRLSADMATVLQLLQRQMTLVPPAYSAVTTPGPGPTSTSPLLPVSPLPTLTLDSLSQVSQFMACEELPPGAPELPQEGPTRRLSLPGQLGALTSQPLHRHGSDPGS
In general terms: The hERG channel carries a current that helps repolarise heart muscle cells.

The nature of experiment [13]: Caspase-3/7 induction in CHO-K1 cells by small molecules, qHTS assay (AID 1346980). Note: nearly all actives have a fitted effect of over 15% in size. The gist of the method: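 Luminescent Caspase-Glo 3/7 read (30min, room temperature) quantified apoptosis induction. Cells were wild-type CHO-K1, treated with compound for 17hr at 37 C and 5% CO2.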
The target in experiment [14] is Nuclear receptor subfamily 1 group I member 2 (Rattus norvegicus) (UniProt Q9R1A7). Description: Rat pregnane X receptor (rPXR) activation by small molecules, qHTS assay (AID 1346983). Note: nearly all actives have a fitted effect of over 20% in size. The settings on record: rPXR luciferase reporter cells, One-Glo luminescence, 24 h; hits give high values. In outline: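 Luminescent readout (One-Glo luciferase, 30 min room temperature) followed 24 hr compound treatment at 37 C of rPXR cells plated 2,000 per well and preincubated 5hr; qHTS format with compounds delivered in DMSO.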
Sequence of Nuclear receptor subfamily 1 group I member 2 (Rattus norvegicus) (Q9R1A7 whole entry, looked up): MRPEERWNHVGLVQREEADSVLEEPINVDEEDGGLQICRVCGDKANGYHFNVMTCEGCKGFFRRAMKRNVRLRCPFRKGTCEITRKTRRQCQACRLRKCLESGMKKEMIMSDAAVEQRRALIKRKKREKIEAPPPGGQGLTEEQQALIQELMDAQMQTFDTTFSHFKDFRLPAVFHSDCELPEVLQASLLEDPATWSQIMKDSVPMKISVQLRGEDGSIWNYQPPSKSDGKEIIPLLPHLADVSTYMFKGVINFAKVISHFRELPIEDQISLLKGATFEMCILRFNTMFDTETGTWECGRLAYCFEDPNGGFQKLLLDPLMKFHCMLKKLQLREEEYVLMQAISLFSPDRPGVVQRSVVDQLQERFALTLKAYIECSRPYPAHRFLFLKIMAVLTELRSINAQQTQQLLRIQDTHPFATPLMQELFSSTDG

For experiment [15], the target named is Nuclear receptor subfamily 1 group I member 2 (Homo sapiens) (UniProt O75469). Kind of experiment: Human pregnane X receptor (PXR) activation by small molecules, qHTS assay (AID 1346985). Note: nearly all actives have a fitted effect of over 40% in size. In outline:
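DPX-2 cells (HepG2 co-transfected with a PXR response element and a CYP3A4-promoter luciferase construct) were seeded at 2,000 per well, rested 5 hr at 37C, then exposed to DMSO-dissolved compounds for 24 hr. Activation was read as luciferase luminescence.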

The target is the same in experiment [16]. Kind of experiment: CYP3A4 induction through human pregnane X receptor (PXR) by small molecules, qHTS assay (AID 1346984). Note: nearly all actives have a fitted effect of over 40% in size. The gist of the method:
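DPX-2 HepG2 cells carrying a PXR response element and CYP3A4-promoter luciferase construct, treated with compounds 24 hr at 37C. Then P450-Glo CYP3A4 Luciferin-IPA substrate (3uM final) for 3 hr at 37C, One-Glo added, luminescence read.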

A number with no mark means an inactive call. Records with an inconclusive call do not appear. Active and inactive are the calls of the source. Unless noted, calls come from the whole dose curve; as a rule, active = well fitted curve in the direction sought with a large enough effect in the repeat runs; inconclusive = weak or mixed curves; inactive = no such curve, though single readings can be large; an effect the other way counts as inactive or inconclusive.
% is set by controls: 0 for no effect and ±100 for the full control effect.

Sequence of Cytochrome P450 1A2 (Homo sapiens) (P05177 whole entry, looked up): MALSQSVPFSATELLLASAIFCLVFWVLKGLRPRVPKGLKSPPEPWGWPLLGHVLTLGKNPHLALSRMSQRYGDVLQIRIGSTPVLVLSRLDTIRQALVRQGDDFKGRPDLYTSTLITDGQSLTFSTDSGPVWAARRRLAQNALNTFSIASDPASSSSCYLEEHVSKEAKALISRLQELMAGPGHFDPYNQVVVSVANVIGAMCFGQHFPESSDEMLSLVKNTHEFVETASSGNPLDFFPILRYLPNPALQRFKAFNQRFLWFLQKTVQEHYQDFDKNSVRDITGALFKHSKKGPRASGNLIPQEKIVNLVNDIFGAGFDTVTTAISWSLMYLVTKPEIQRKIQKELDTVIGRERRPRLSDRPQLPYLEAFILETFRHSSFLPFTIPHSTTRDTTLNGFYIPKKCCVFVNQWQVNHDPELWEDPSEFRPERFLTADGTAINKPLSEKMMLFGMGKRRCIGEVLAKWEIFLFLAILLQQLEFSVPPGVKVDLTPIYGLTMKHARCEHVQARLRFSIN
Sequence of Nuclear receptor subfamily 1 group I member 2 (Homo sapiens) (O75469 whole entry, looked up): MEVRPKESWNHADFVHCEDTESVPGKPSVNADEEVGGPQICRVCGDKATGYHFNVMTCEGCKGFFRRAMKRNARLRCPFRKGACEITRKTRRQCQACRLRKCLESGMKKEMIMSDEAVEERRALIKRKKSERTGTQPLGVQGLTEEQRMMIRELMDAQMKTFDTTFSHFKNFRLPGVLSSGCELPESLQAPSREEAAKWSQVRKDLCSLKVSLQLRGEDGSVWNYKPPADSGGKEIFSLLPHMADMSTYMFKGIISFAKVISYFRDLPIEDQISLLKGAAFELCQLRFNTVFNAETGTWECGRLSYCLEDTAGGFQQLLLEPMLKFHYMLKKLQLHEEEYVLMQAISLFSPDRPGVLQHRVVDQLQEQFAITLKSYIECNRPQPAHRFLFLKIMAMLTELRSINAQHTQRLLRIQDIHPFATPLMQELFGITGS
Sequence of Cytochrome P450 2C9 (Homo sapiens) (P11712 whole entry, looked up): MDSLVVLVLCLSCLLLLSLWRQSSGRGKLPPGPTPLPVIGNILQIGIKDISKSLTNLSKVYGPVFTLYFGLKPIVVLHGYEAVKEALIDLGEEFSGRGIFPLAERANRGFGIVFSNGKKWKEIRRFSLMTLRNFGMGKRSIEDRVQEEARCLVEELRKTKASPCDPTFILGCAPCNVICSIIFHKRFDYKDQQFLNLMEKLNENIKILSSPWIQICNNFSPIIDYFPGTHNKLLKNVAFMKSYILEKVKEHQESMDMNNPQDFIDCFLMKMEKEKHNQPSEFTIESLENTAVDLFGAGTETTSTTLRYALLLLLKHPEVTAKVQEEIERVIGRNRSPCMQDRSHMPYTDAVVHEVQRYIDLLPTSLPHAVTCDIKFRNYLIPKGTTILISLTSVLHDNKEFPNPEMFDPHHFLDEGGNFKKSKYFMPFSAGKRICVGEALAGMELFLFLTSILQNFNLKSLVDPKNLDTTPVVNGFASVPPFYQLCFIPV
Sequence of Thyrotropin-releasing hormone receptor (Homo sapiens) (P34981 whole entry, looked up): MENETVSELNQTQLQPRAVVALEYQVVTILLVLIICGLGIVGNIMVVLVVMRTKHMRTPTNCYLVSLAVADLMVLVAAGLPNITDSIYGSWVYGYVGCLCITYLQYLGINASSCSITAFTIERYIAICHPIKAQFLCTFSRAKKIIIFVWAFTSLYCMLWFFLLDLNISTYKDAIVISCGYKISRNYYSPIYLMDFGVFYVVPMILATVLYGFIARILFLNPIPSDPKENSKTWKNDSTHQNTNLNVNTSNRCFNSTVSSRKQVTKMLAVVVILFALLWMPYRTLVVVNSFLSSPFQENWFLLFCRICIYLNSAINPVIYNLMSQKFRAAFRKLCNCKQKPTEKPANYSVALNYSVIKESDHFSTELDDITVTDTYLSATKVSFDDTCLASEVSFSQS
Sequence of Cytochrome P450 2C19 (Homo sapiens) (P33261 whole entry, looked up): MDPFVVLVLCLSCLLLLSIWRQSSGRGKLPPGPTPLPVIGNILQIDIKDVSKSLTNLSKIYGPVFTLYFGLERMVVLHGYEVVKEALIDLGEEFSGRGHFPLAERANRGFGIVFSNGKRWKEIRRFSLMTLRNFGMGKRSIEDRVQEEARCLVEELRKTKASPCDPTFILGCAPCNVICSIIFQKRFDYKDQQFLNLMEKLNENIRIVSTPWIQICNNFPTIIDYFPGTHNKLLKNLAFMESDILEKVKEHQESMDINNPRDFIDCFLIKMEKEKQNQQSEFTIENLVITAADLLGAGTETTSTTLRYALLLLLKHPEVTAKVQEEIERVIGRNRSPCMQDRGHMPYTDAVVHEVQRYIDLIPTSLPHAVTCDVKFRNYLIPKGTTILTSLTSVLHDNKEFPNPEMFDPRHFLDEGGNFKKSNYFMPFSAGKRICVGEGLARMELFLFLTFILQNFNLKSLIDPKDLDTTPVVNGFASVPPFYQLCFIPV
Sequence of Cytochrome P450 3A4 (Homo sapiens) (P08684 whole entry, looked up): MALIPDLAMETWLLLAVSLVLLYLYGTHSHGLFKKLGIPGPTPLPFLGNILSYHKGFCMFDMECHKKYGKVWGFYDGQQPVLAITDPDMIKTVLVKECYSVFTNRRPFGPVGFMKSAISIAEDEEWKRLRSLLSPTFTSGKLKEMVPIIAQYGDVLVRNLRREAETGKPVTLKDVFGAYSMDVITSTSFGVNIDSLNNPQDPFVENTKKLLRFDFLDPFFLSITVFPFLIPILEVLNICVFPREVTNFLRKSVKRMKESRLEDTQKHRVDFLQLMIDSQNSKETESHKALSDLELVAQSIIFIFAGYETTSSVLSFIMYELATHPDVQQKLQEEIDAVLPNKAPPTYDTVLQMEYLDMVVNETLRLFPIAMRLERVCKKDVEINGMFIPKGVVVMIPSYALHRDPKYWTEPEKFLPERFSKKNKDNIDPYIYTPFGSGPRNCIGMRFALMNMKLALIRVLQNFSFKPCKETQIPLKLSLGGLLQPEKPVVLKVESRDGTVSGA
Sequence of Cytochrome P450 2D6 (Homo sapiens) (P10635 whole entry, looked up): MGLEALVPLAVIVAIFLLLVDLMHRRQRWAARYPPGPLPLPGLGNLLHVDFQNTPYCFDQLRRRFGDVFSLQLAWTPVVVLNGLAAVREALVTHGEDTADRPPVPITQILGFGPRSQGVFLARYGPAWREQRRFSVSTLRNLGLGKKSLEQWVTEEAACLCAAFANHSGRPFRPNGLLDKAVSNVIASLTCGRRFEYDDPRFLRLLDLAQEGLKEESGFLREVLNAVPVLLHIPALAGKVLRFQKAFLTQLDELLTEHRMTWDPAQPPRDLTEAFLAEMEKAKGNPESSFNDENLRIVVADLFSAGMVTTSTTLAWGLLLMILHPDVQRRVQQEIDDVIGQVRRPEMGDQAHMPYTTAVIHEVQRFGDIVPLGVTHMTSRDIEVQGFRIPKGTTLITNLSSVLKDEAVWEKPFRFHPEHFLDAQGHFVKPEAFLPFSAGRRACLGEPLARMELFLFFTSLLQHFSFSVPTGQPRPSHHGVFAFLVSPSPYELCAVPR

`O=C(/N=N/C(=O)OCc1ccccc1)OCc1ccccc1`: the molecule was called inactive in [1]. Besides, the Potency result in [2], in [3], in experiment [4], in experiment [5] and in experiment [7] was “inactive” each time. For the same molecule, the Potency was 30.6 µM (active) in [6]; 1.78 µM (active) in experiment [8]; 14.2 µM (active) in experiment [9]; 17.8 µM (active) in experiment [10]; 39.9 µM (active) in experiment [11].

Consider `NCCN1CCOCC1`, for which the molecule was called inactive in experiment [1]. The Potency entry in experiment [2], in [3], in experiment [4], in [5] and in experiment [12] was “inactive” throughout.

With `CNS(=O)(=O)CCc1ccc2[nH]cc(C3CCN(C)CC3)c2c1`, in experiment [1], the outcome was inactive. Further, the Potency entry in experiment [2], in [4], in experiment [6], in experiment [8], in experiment [9] and in experiment [10] was “inactive” each time. The Potency result in [12] and in experiment [11] was “inactive” throughout. The Potency in [7] is 34.7 µM (active).

With `Cc1ccccc1C(=O)Nc1ccc(C(=O)N2CCCC(N(C)C)c3ccccc32)cc1` (stereo not given), the outcome in experiment [1] and in experiment [13] was inactive. Besides, the Potency was 3.76 µM (active) in experiment [3] and 0.298 µM (active) in experiment [6]. Besides, the Potency entry in experiment [5], in experiment [7], in [8], in experiment [10] and in experiment [12] was “inactive” throughout.

Turning to `CCCCCCCCC(=O)Cl`, the molecule was called inactive in experiment [1] and in [13]. Moreover, the Potency entry in experiment [2], in [4], in experiment [6], in experiment [7], in experiment [12] and in [11] was “inactive” each time. Further, in [10], the Potency was 64 µM (active).

Regarding `COC(=O)c1ccccc1C(=O)c1ccc(OCCN2CCCCC2)cc1`, the outcome in experiment [1] and in [13] was inactive. For the same molecule, the Potency entry in [3], in experiment [4], in experiment [5], in experiment [15], in experiment [8] and in [10] was “inactive” throughout. Also, the Potency entry in experiment [12] and in experiment [11] was “inactive” throughout. Also, the max activation in experiment [14] was -0.568%. Also, the Potency in [7] was 15.5 µM (active).

As for `Nc1ccc([N+](=O)[O-])c(N)c1`, the result in experiment [1] and in experiment [13] was inactive. The Potency result in experiment [3], in experiment [12] and in experiment [11] was “inactive” throughout. Also, the Potency in experiment [4] was 53.1 µM (active); in [7] it was 7.76 µM (active); in experiment [8] it was 30.9 µM (active).

As for `CC(=O)Nc1ccc(S(=O)(=O)Nc2ccc([N+](=O)[O-])cc2)cc1`, the molecule was called inactive in experiment [1] and in experiment [13]. The Potency in [5] was 29.8 µM (active); in experiment [8], 15.5 µM (active). Further, the Potency result in experiment [6], in experiment [16], in experiment [15], in experiment [7], in [10] and in [12] was “inactive” each time. In [11], the Potency result is “inactive”. Moreover, the max activation in experiment [14] is -3.2%.

With `Nc1ccc2cc(S(=O)(=O)O)cc(O)c2c1`, the molecule was called inactive in experiment [1]. Moreover, the Potency in experiment [2] was 54.2 µM (active); in experiment [4], 54.2 µM (active); in experiment [6], 6.08 µM (active); in experiment [7], 44.5 µM (active); in experiment [8], 22.3 µM (active); in [9], 35.4 µM (active). Besides, the Potency result in experiment [12] and in experiment [11] was “inactive” throughout.

As to `C[C@@H]1O[C@@H](O[C@@H]2[C@@H](O)[C@H](OCCc3ccc(O)c(O)c3)O[C@H](CO[C@@H]3O[C@H](CO)[C@@H](O)[C@H](O)[C@H]3O)[C@H]2OC(=O)/C=C/c2ccc(O)c(O)c2)[C@H](O)[C@H](O)[C@H]1O`, in [1], the call was inactive. Moreover, the Potency entry in experiment [3], in experiment [5], in experiment [6], in experiment [7], in [8] and in [10] was “inactive” each time. The Potency entry in experiment [12] and in experiment [11] was “inactive” each time.

Values taken from PubChem BioAssay (Tox21).
